We go through 70 compounds from PubChem BioAssay AID493004 (Broad Institute, 2010).

In all, about 2,300 compounds went through this assay and fewer than 10 were called active.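 Rule for the calls: active = Signal drops as the depositor expects, and the fitted half-maximal dose is no more than ten times the top valid tested dose; inconclusive = Poor fit, or a flat curve whose signal drops by 30% to 70%; inactive = the rest.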 Only a sample is shown.

This assay in a line: Mot1-301 yeast growth enhancement – whole organism, S. cerevisiae, ATP luminescence, cherry-picked samples, SUMO pathway inhibitor project, dose response (AID 493004).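 Note: more negative values mean stronger growth rescue toward the control strain.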 The following applies: S. cerevisiae Mot1-301 galactose growth, 24 h, -100 = growth of slx-deleted rescue strain; series mostly up to 42 µM.
For the compound `COc1cc(C(=O)OCC(=O)NC(C)CCc2ccccc2)cc(OC)c1OC` (stereo not given), the result was inactive.

Consider `O=C(NCc1ccccc1Cl)C(=O)NCC1CCCN1S(=O)(=O)c1cccs1` (stereo not given), for which the outcome was inactive.

With `COc1cccc(NC(=O)c2nn(C34CC5CC(CC(C5)C3)C4)cc2[N+](=O)[O-])c1`, the result was inactive.

In the case of `CC(C)n1c(O)c(N=Nc2ccccn2)c2ccccc21`, the result was inactive.

On to `CCCCC1=CC2=CC(=O)C(C)(OC(=O)CC)C(=O)C2=CN1CCCOC(C)C` (stereo not given), for which the result was inactive.

In the case of `Cc1ccc(Nc2cc(C)nc3c(C)ccc([N+](=O)[O-])c23)cc1`, the outcome was inactive.

Turning to `CCC1(CC)NC(=O)N(CC(=O)OCC(=O)NC(=O)c2ccccc2)C1=O`, the outcome was inactive.

For `CCN1CCCC1CNC(=O)Cn1cnc2ccc(S(=O)(=O)N3CCC(C)CC3)cc2c1=O` (stereo not given), the outcome was inactive.

Regarding `CN(C)/C(CN1CCCCC1)=C1\N=C(c2ccccc2)OC1=O`, the result was inactive.

On to `COC(=O)c1sccc1NC(=O)CC1C(=O)NCCN1C(=O)Nc1ccc(F)cc1F` (stereo not given), for which the outcome was inactive.

For `COc1cc(NC(=O)C2=CC(c3ccco3)=NS(=O)(=O)N2C)cc(OC)c1OC`, the result was inactive.

In the case of `CN(C)C(=O)c1coc2nc3ccccc3nc12`, the result was inactive.

In the case of `O=C(Nc1nccs1)C1CCN(S(=O)(=O)c2ccc(Cl)c(C(F)(F)F)c2)CC1`, the outcome was inactive.

On to `Cc1cccc(-[n+]2c(-c3cccc(Br)c3)[nH]c3nc4ccccc4nc32)c1`, for which the result was inactive.

As to `COCCCN1C(=O)c2ccc(C(=O)Nc3ccc(OC)cc3OC)cc2C1=O`, the outcome was inactive.

With `COc1ccc(/C=C(\C#N)C(=O)NCCCn2ccnc2)cc1`, the result was inactive.

With `Cn1c(C(=O)NCCc2ccsc2)cc2c(=O)n(C)c3ccccc3c21`, the outcome was inactive.

As for `CN(NC(=O)c1ccccc1F)c1nc(C(F)(F)F)nc2ccccc12`, the result was inactive.

As for `Cc1cc(C)c2c(Cn3ccnc3)cc(=O)oc2c1`, the result was inactive.

Consider `COc1ccc(-c2cn(-c3ccc(C)cc3)c(=O)n2CC(=O)Nc2ccc(OC)c(OC)c2)cc1`, for which the outcome was inactive.

With `O=C1CCC(=O)N1CCOP1(=O)COc2ccccc2OC1`, the outcome was inactive.

`CCOc1ccc(C(C(=O)NC2CCCC2)N(C(=O)c2snc(C(N)=O)c2N)C2CCCC2)cc1` (stereo not given): the result was inactive.

With `Cc1ccc(O)c(CNc2nc3ccccc3n2C)c1`, the outcome was inactive.

For `NC(=O)c1cc(S(=O)(=O)N2CCCC2)ccc1OCc1ccc(F)cc1`, the result was inactive.

Turning to `COc1ccccc1CSc1ncc(-c2ccc([N+](=O)[O-])cc2)[nH]1`, the outcome was inactive.

For `O=C(CP(=O)(c1ccccc1)c1ccccc1)N1CCOCC1`, the outcome was inactive.

Regarding `N#CC1=C(N)Oc2n[nH]c(CSc3ccccc3)c2C12C(=O)Nc1ccccc12` (stereo not given), the outcome was inactive.

For the compound `COc1ccc(OC)c2c(N)c(C#N)c(C(F)(F)C(F)(F)F)nc12`, the result was inactive.

As for `COCCNC(=O)C(c1ccc(C)cc1)N(C(=O)CCC(=O)Nc1ccccn1)c1cccc(C)c1` (stereo not given), the result was inactive.

For the compound `CC(C)c1cc(C(=O)N/N=C/C(Br)=C/c2ccccc2)n[nH]1`, the result was inactive.

For the compound `CCCc1cc(=S)n2c([nH]c3ccccc32)c1C#N`, the outcome was inactive.

For the compound `CCOc1ccc(Cn2c(SCCCCC#N)nc3c2c(=O)n(C)c(=O)n3C)cc1OCC`, the outcome was inactive.

For `COc1cccc(-n2c(SCC(=O)NC3CCCCC3)nc3n[nH]c(C)c3c2=N)c1`, the outcome was inactive.

For `Cc1ccc(C)c(S(=O)(=O)n2cnc3ccccc32)c1`, the outcome was inactive.

Take `COc1ccc(C(=O)OCC(=O)c2ccc(C)c(S(=O)(=O)N3CCOCC3)c2)cc1OC`: the outcome was inactive.

In the case of `Cc1cccc(N(C(=O)c2ccc(CN3CCOCC3)o2)C(C(=O)NC2CCCCC2)c2ccc(F)cc2)c1` (stereo not given), the result was inactive.

Turning to `O=C(NC1CCCCC1)c1ccc2c(=O)n(CC3CCCO3)c(=O)[nH]c2c1` (stereo not given), the result was inactive.

In the case of `CCOCCCNCc1ccc(OCc2ccc(F)cc2)c(OC)c1`, the result was inactive.

Turning to `COc1cccc(CN(C)CC2CCCN(CCc3ccc(Cl)cc3)C2)c1OC` (stereo not given), the outcome was inactive.

As to `COc1cccc(OC)c1C(=O)Nc1ccc2c(c1)n(C)c(=O)n2C`, the outcome was inactive.

For `COC(=O)/C=C\C(=O)Nc1cccc([N+](=O)[O-])c1`, the result was inactive.

For the compound `CC(C)Cc1nc(N2CCOCC2)c(C#N)c2c1CCC2`, the outcome was inactive.

Regarding `COc1ccc(-c2[nH]nc3c2C(c2ccncc2)C(C#N)=C(N)O3)cc1` (stereo not given), the result was inactive.

`COc1cc(CN2CCNC(=O)C2CC(=O)NCCc2ncccc2C)cc(OC)c1` (stereo not given): the result was inactive.

Consider `CC(C)CCNC(=O)Cn1c(=O)oc2cc(S(=O)(=O)N3CC(C)CC(C)C3)ccc21` (stereo not given), for which the result was inactive.

For `CCc1cc2c(=O)c(-c3ccc(F)cc3)c(C(F)(F)F)oc2cc1OCC(=O)O`, the result was inactive.

As to `CCc1c(C)nc(N2CCN(Cc3ccccc3)CC2)[nH]c1=O`, the outcome was inactive.

Take `Cc1cc(C)c(OCC(=O)N/N=C/c2ccco2)c(C)c1`: the outcome was inactive.

As to `CC1=NC2(CCCc3c2no[n+]3[O-])N(O)C1(C)C` (stereo not given), the result was inactive.

For the compound `CCCCC(=O)N/N=C(\C)CC(=O)Nc1cc(Cl)ccc1OC`, the outcome was inactive.

For `CC(NC(=O)c1ccc(Cl)cc1)C(=O)N1CCCCC1` (stereo not given), the result was inactive.

Take `CCc1ccccc1NC1c2ccccc2C(=O)N1c1cccnc1` (stereo not given): the outcome was inactive.

Regarding `COc1ccccc1N1CCN(C(=O)C(=O)N/N=C/c2ccccc2F)CC1`, the result was inactive.

Consider `N#CC1=C(N)OC2=C(C(=O)CCC2)C1C1CC=CCC1` (stereo not given), for which the outcome was inactive.

On to `Cc1cc(C)c2nc(-c3cccnc3)cc(C(=O)Nc3ccc(S(=O)(=O)Nc4onc(C)c4C)cc3)c2c1`, for which the outcome was inactive.

`CSc1nc2ccc(NC(=O)c3c(F)cccc3F)cc2s1`: the result was inactive.

In the case of `COc1ccccc1/C=C/C(=O)NC(=S)N1CCOCC1`, the outcome was inactive.

In the case of `CCCCNC(=O)c1ccccc1NC(=O)C1=C(C)OCCS1`, the result was inactive.

In the case of `C=CCC(NCCCO)c1cccc(OC)c1OC` (stereo not given), the outcome was inactive.

Take `O=C(OC1CCOC1=O)c1cccc(S(=O)(=O)Nc2ccc(F)cc2)c1` (stereo not given): the result was inactive.

As for `CCOC(=O)C1(Cc2cccc(OC)c2)CCCN(S(=O)(=O)c2cccnc2)C1` (stereo not given), the outcome was inactive.

`Cc1ccc(S(=O)(=O)N2[C@@H](c3ccc(Br)cc3)C(C(=O)O)=C[C@H]2CC2CCCC2)cc1`: the outcome was inactive.

On to `CCN(CC)C(=O)CSC(Nc1cccc(F)c1)=C(C#N)C#N`, for which the result was inactive.

`Cc1ccc(NC(=O)Nc2cccc(C(F)(F)F)c2)nc1`: the outcome was inactive.

For `O=C(NCC(=O)N(c1ccccc1)C(C(=O)NCC1CCCO1)c1ccccc1)c1cccs1` (stereo not given), the result was inactive.

Consider `O=C(CSCc1ccc(Cl)cc1)N1CCCCC1`, for which the outcome was inactive.

On to `O=C1CC(c2ccccc2)C(=O)N1c1cccc(O)c1` (stereo not given), for which the outcome was inactive.

As to `Cc1nn(CCOc2ccccc2)c(=O)n1-c1ccccc1F`, the outcome was inactive.

`Oc1c(Cl)cc(Cl)c(Cl)c1Cc1c(O)c(Cl)cc(Cl)c1Cl`: the result was inactive.

On to `CC(Oc1ccccc1[N+](=O)[O-])C(=O)N/N=C/c1ccoc1` (stereo not given), for which the outcome was inactive.
